These results are taken from the supplement of paper PMC4206461.

This assay deals with Pseudomonas aeruginosa PA14 dppA1-A5 penta mutant + pBBR5.DppA1 (PA14_58350). Put plainly: respiration area under curve with compound as sole nitrogen source, 24 h (OmniLog AUC (arbitrary units)); higher = more respiration / better utilisation as nitrogen source. The procedure: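 Biolog Phenotype MicroArray plates PM6-PM8: each di/tripeptide is the sole nitrogen source. Tetrazolium reduction was read in the OmniLog for 24 h at 37°C and summarised as area under the respiration curve (arbitrary units). Values below 2000 count as no respiration. Strain is the SBP penta mutant complemented with DppA1 on a plasmid under its native promoter. Lys/His/Cys peptides are excluded.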
As to `CC(C)C[C@@H](NC(=O)CNC(=O)CN)C(=O)O` (plate: PM8), the “respiration area under curve” value was 232 (inactive).

As for `CC(C)C[C@H](NC(=O)CNC(=O)CN)C(=O)O` (plate: PM8), the “respiration area under curve” value was 3880 (active).
